Measurements from PubChem BioAssay AID708 (SRMLSC, 2007).
The campaign covered roughly 65,000 compounds. Fewer than 10 were called active.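 Rule for the calls: active = at 10 µM dose, initial 340 nm absorbance at least 2 fold that of control wells; inactive = change under 2 fold.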 The list is a sample of the results.

Assay: compound light absorbance at 340 nm, profiling panel, artefact control, biochemical, MLSMR library, data from PS, PMK, MK assays (AID 708);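 note: initial absorbance extrapolated from kinetic A340 decline of NADH oxidation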
Settings: compound absorbance at 340 nm, fold over control; at 10 µM; active compounds read high

Fold change, inactive:
COc1cc(OC)cc(C(=O)NCCSCc2ccco2)c1 1.02
CC(=O)NC1CC2CCCC(C1)N2CC(=O)Nc1ccccc1 (centres undefined) 1
COc1cc2[nH]c(=O)n(CCC(=O)NC3CCN(Cc4ccccc4)CC3)c(=O)c2cc1OC 1.06
COC(=O)c1ccc(/C=N\n2c(C)nnc2C)cc1 1.02
O=C(COc1ccccc1Cl)Nn1cnnc1 1.08
Cc1cc(-n2nc(C)cc2C)n2ncc(-c3ccccc3)c2n1 1.03
CCOC(=O)c1c(CN2CCOCC2)n(-c2ccccc2)c2ccc(O)cc12 0.98
Cc1ccc2nc(S(=O)(=O)O)[nH]c2c1 1.02
CC(=O)c1cc(C#N)c(SCC(=O)C(C)(C)C)nc1C 1.07
CC(=C1C(=O)c2ccccc2C1=O)N1CCN(c2ccccn2)CC1 1.15
CCS(=O)(=O)NCCc1ccc(OC)c(OC)c1 1.02
CCOC(=O)COc1ccc(Cl)cc1C1NC(=O)NC(C)=C1C(C)=O (centres undefined) 1.05
COc1ccc(-c2ccc(-c3noc(-c4ccncc4)n3)c(OC)n2)cc1 1.09
CSc1nc(O)c(Cc2ccccc2)c(=O)[nH]1 1
COc1ccccc1N1CCN(C(=O)c2c(-c3c(Cl)cccc3Cl)noc2C)CC1 0.98
Cc1cccc(OCc2nnc(SCC(=O)N3CCN(C(=O)c4ccco4)CC3)n2C)c1C 1.02
COCCn1nnnc1CN1CCC(NC(=O)Nc2cccc(OC)c2)CC1 1
CC(=O)c1c(N2CCOCC2)nc(=S)n(Cc2ccccc2)c1C 1.06
COc1cc(CO)c(C2(CO)CCCC2)cc1OC 1.04
CCOC(=O)C1=C(O)CSC1=Nc1cccc(Cl)c1 1.02
CCOC(=O)c1ccc2[nH]c(C)c(CN3CCN(C)CC3)c(=O)c2c1 1
Cc1nn(-c2ccccc2)c(CC(C)(C)C(=O)O)c1C(=O)O 1.02
COc1ccc2c(c1OC)C(=O)N(c1ncn[nH]1)C2 1.04
CC(C)(C)NC(=O)C(c1ccncc1)N(C(=O)CNC(=O)c1ccco1)c1ccc2c(c1)OCO2 (centres undefined) 0.98
COc1ccc(N2C(=O)C3CCCN3C2c2cc(OC)c(OC)cc2OC)cc1 (centres undefined) 1.01
O=C1c2ccccc2C(O)N1Cc1ccccc1Cl (centres undefined) 1.03
COc1cccc(C(=O)Nc2c3c(nn2-c2cccc(C)c2C)CS(=O)(=O)C3)c1OC 1.01
CCC(=O)N1CCc2cc(S(=O)(=O)NC(C(=O)N3CCc4ccccc4C3)C(C)C)ccc21 (centres undefined) 1
CCOc1cc(C(=O)N2CCc3cc(OC)c(OC)cc3C2)ccc1OC(F)F 0.97
O=C(Nc1cnn(Cc2ccc(Cl)cc2)c1)C1CCCC1 1.03
c1cc(-n2cnnn2)ccc1NC1=NCCC1 1.01
O=C(C1CCCO1)N(Cc1ccccc1)c1ccccc1 (centres undefined) 1.03
CC(C)OC(=O)C(C#N)c1nc2ccccc2nc1N1CCN(Cc2ccc3c(c2)OCO3)CC1 (centres undefined) 1.02
CCN1CCN(C(=O)c2ccccc2N(C)S(=O)(=O)c2ccc(C)cc2)CC1 1.05
COc1c(O)cccc1-c1nnn(CCC(=O)OCC(=O)c2ccccc2)n1 1.01
CS(=O)(=O)N(C(=O)NC(=O)NC1CCS(=O)(=O)C1)C1CCCCC1 (centres undefined) 1.04
N#Cc1c(N)n(CCOC(=O)c2ccc(Cl)cc2)c2nc3ccccc3nc12 1.01
CCc1cc(=O)oc2cc(C)cc(OC(C)C(=O)O)c12 (centres undefined) 1.04
O=c1[nH]nc(CSCc2ccccc2Cl)[nH]1 1.04
Cn1c(=O)n(C)c2cc(CNc3ccc(N4CCOCC4)c(C(=O)O)c3)ccc21 1
O=C(Cn1c(=O)sc2ccccc21)Nc1ccc2c(c1)OCCO2 1.01
Cc1ccc(S(=O)(=O)NCc2cn3ccsc3n2)c(C)c1 0.97
CCOc1ccc(OCC)c(NC(=O)C(NS(=O)(=O)c2ccc3c(c2)oc(=O)n3C)C(C)C)c1 (centres undefined) 0.97
COCC(C)N=CC1=C(O)CC(C)(C)CC1=O (centres undefined) 0.95
NC(=O)CSc1c[nH]c2ccccc12 1.01
COc1ccc(NC(C)=O)cc1NC(=O)CN1CCN(c2ccccn2)CC1 0.97
CCN1CCN(c2ncnc3c2oc2nc(C)c4c(c23)CC(C)(C)OC4)CC1 0.99
COc1ccc2nc(NC(=O)c3ccc(Br)s3)sc2c1 1.1
CCOC(=O)c1c(N)c(C#N)nn1-c1ccccc1C(=O)OC 1
Cc1nnc(SCc2cc(=O)[nH]c(N3CCN(Cc4ccccc4)CC3)n2)s1 1.01
O=C(Nc1ccccc1)c1cccnc1Nc1ccccc1 1.1
CCN(Cc1nc2ccccc2c(=O)[nH]1)Cc1cc(=O)oc2cc(C)c(C)cc12 1.01
CC(C)C(=O)Nc1c(C(=O)c2ccc(F)cc2)oc2ccccc12 1.11
Cc1ccc(S(=O)(=O)NCC(=O)N(CC(=O)NC2CCCCC2)Cc2ccco2)cc1 0.98
Cc1ccc(C)c(N2CCN(S(=O)(=O)c3ccc4c(c3)oc(=O)n4C)CC2)c1 0.98
C=CCNc1ncnc2ccc(Br)cc12 1.1
O=C(CSc1nnc(-c2cccs2)n1Cc1ccco1)c1ccc2c(c1)OCO2 1.08
CC(C)(C)NC(=O)Cn1nnc(-c2ccccc2Cl)n1 1.03
ON=C1/C(=N\O)CC2(C/C1=N/O)OCCO2 0.99
COC(=O)CNC(=O)c1ccc2c(c1)S(=O)(=O)c1ccccc1C2=O 1.02
CCOC(=O)c1oc2ccccc2c1NC(=O)c1cccs1 1.02
CC(C)Oc1ccc(C2NC(=O)NC2=O)cc1 (centres undefined) 1
O=C(CS(=O)(=O)Cc1ccccc1)Nc1cccnc1 1.08
CCOC(=O)c1c(NC(=O)CCC(=O)NCc2ccco2)sc2c1CCCC2 1.03
